# “And” between values parts separate entries of the source, which are not always exact repeats. Equal entries are not always repeated. Where two headings read alike, the source gives them in different places.
# Key:
# EPHA3 = settings: concentration: 1 μM, replicates: in singlicate, n = 1
# EPHA4 = settings: concentration: 1 μM, replicates: in singlicate, n = 1
# EPHA5 = settings: concentration: 1 μM, replicates: in singlicate, n = 1
# EPHA6 = settings: n = 1
# EPHA7 = settings: concentration: 1 μM, replicates: in singlicate; n = 1
# EPHA8 = settings: concentration: 1 μM, replicates: in singlicate; n = 1
# EPHB1 = settings: concentration: 1 μM, replicates: in singlicate, n = 1
# EPHB2 = settings: concentration: 1 μM, replicates: in singlicate, n = 1
# EPHB3 = settings: concentration: 1 μM, replicates: in singlicate; n = 1
# EPHB4 = settings: concentration: 1 μM, replicates: in singlicate; n = 1
# [1] = concentration: 1 μM, replicates: in singlicate
# 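Note: KINOMEscan kinase panel screen.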
SMILES,%Inh (EPHA3) [%],%Inh (EPHA4) [%],%Inh (EPHA5) [%],%Inh (EPHA6; [1]) [%],%Inh (EPHA7) [%],%Inh (EPHA8) [%],%Inh (EPHB1) [%],%Inh (EPHB2) [%],%Inh (EPHB3) [%],%Inh (EPHB4) [%],%Inh (EPHA6; 1 µM) [%],%Inh (EPHA3; 1 µM),%Inh (EPHA4; 1 µM),%Inh (EPHA5; 1 µM),"%Inh (EPHA6; concentration: 1 μM, replicates: in singlicate, 1 µM)",%Inh (EPHB1; 1 µM),%Inh (EPHB2; 1 µM)
O=C(Nc1cccc(-c2nn3ncccc3c2-c2ccnc(Nc3cccc(C(F)(F)F)c3)n2)c1)c1c(F)cccc1F [GSK299495],0,8,0,11,54,49,29,0,14,9,,,,,,,
COc1ccc(CNC(=O)NC2CCN(c3ccnc(Nc4ccc(OC)cc4)n3)C2)cc1 (stereo not shown) [GSK1379727],0,10,0,2,0,1,6,0,7,11,,,,,,,
CCCCCc1nc2c(N)ncnc2n1CCCCC [SKF-97255],0,10,0,5,0,0,5,0,5,0,,,,,,,
Cc1c(Cn2c(C)nn3c(=O)cc(N4CCOC(C)C4)nc23)cccc1C(F)(F)F (stereo not shown) [GSK2344444],0,3,0,0,3,0,10,46,0,0,,,,,,,
N#Cc1ccc(-c2cc(-c3c[nH]nc3-c3ccccn3)ccn2)cc1 [GW693028],18,2,0,0,44,39,7,8,5,11,,,,,,,
O=c1cc(N2CCOCC2)nc2n(Cc3cccc(Cl)c3Cl)c(C3CC3)nn12 [GSK2358994],0,11,6,,0,9,0,0,7,3,0,,,,,,
COCCNC(=O)c1ccc(-c2cc(C(=O)NC3CC3)cc(F)c2C)cc1 [GW868318],38,21,25,30,4,12,16,7,23,32,,,,,,,
Cc1nnc(-c2ccc3ncc(-c4ccc(S(C)=O)cc4)n3c2)o1 (stereo not shown),2,8,11,22,1,1,0,18,12,0,,,,,,,
Nc1nc(-c2ccc3c(N)n[nH]c3c2)cc(N2CCCC2)n1 [GSK2227430],3,5,0,6,0,6,0,0,13,10,,,,,,,
Nc1nccc(-c2c(-c3ccc(F)cc3)ncn2C2CCN(CC(F)(F)F)CC2)n1 [SB-236560],0,0,0,0,0,0,0,14,0,0,,,,,,,
Fc1ccc(-c2ncn(CCCN3CCOCC3)c2-c2ccccn2)cc1 [SB-211742],0,8,0,0,0,9,20,0,20,28,,,,,,,
COc1cc2c(cc1OC[C@@H](O)CO)ncc1c3ccc(C#N)cc3[nH]c21,0,8,11,10,0,0,0,0,14,4,,,,,,,
Cn1ccc2ncnc(Oc3ccc(NC(=O)Nc4ccncc4)c(Cl)c3)c21,0,14,0,16,0,0,0,2,6,1,,,,,,,
Cc1cn2c(=O)cc(N3CCOCC3)nc2n1Cc1cccc(Cl)c1Cl [GSK2334006],0,19,0,10,7,21,16,7,17,19,,,,,,,
NS(=O)(=O)CCc1cccc(Nc2nccc(-c3c(-c4cccc(NC(=O)c5c(F)cccc5F)c4)nn4ccccc34)n2)c1 [GSK336735],30,45,0,48,8,60,26,18,0,11,,,,,,,
O=C(NOCC1CC1)c1ccc(F)c(F)c1Nc1ccc(I)cc1Cl,0,0,1,0,0,0,0,0,0,0,,,,,,,

SMILES,%Inh (EPHA3) [%],%Inh (EPHA4) [%],%Inh (EPHA5) [%],%Inh (EPHA6; [1]) [%],%Inh (EPHA7) [%],%Inh (EPHA8) [%],%Inh (EPHB1) [%],%Inh (EPHB2) [%],%Inh (EPHB3) [%],%Inh (EPHB4) [%],%Inh (EPHA6; 1 µM) [%],%Inh (EPHA3; 1 µM),%Inh (EPHA4; 1 µM),%Inh (EPHA5; 1 µM),"%Inh (EPHA6; concentration: 1 μM, replicates: in singlicate, 1 µM)",%Inh (EPHB1; 1 µM),%Inh (EPHB2; 1 µM)
N#Cc1c(N2CCOCC2)sc(-c2ccn[nH]2)c1-c1ccc(Cl)cc1,11,0,16,27,5,7,14,0,15,12,,,,,,,
Cl.Cl.Cl.Fc1ccc(-c2ncn(C3CCNCC3)c2-c2ccnc(Nc3ccccc3)n2)cc1 [SB-238039],,,,,0,10,,,0,0,,34% and 25%,8% and 0%,7% and 10%,18% and 0%,31% and 0%,25% and 0%
Cc1ccc(NC(=O)c2ccnc(N3CCN(C)CC3)c2)cc1-c1ccc(C(=O)NCC2CC2)cc1 [GW775604],0,7,0,4,0,18,0,0,7,0,,,,,,,
CC(=O)Nc1ccc(COc2ccc(Nc3ccnc4cc(-c5ccccn5)ccc34)cc2)cc1.Cl [GW440148],17,3,0,8,0,17,0,0,8,10,,,,,,,
O=c1cc(N2CCOCC2)nc2n(Cc3cccc(C(F)(F)F)c3)ccn12 [GSK2297543],0,6,0,0,0,2,24,0,3,7,,,,,,,
Cn1cc(-c2ccc3c(c2)CCN3C(=O)Cc2ccccc2Cl)c2c(N)ncnc21 [GSK2608885],34,62,0,58,92,93.5,43,64,0,15,,,,,,,
Cc1cccc(Cn2ccn3c(=O)cc(N4CCOCC4)nc23)c1 [GSK2297542],12,10,0,9,0,19,23,0,13,15,,,,,,,
O=C(NCCNc1ccnc(Nc2ccc(F)cc2)n1)Nc1ccccc1F [GSK1379880],0,6,0,0,2,21,38,0,0,0,,,,,,,
Cc1cccc(-c2nc(-c3ccc(S(C)(=O)=O)cc3)sc2-c2ccncc2)c1,9,48,1,44,19,21,14,13,34,41,,,,,,,
COc1ccc(Nc2ncc(C#N)c(Nc3ccccc3C(N)=O)n2)cc1N1CCN(C)CC1.Cl [GSK1558669],95,61,35,86,81,29,98.6,59,28,76,,,,,,,
COc1ccc(S(=O)(=O)NC2CCN(c3cc(C)nc(Nc4cccc(C#N)c4)n3)CC2)cc1.O=C(O)C(F)(F)F [GSK1653539],7,11,0,0,0,0,7,0,13,16,,,,,,,
[2H]C([2H])(c1cccc(C(F)(F)F)c1C)n1ccn2c(=O)nc(N3CCOCC3)cc12 [GSK2336394],0,1,0,0,11,19,20,0,7,8,,,,,,,
Fc1ccc(-c2ncn(CCCN3CCOCC3)c2-c2cccnc2)cc1 [SB-211743],1,0,11,0,0,3,20,0,0,0,,,,,,,
CN(C1=C(c2ccccc2)C(=O)NC1=O)c1ccccc1 [SB-334860],24,6,6,10,2,6,8,20,11,9,,,,,,,
Cc1ccc(C(=O)NCC(N)=O)cc1-n1c(C)cc(OCc2ccc(F)cc2F)c(Br)c1=O,0,12,0,27,18,15,20,19,25,27,,,,,,,

# From paper PMC5540273 (PLoS ONE, 2017)
